Measurements as given in PubChem BioAssay (NCATS).
Inconclusive results are not listed. The call rests on the fitted dose curve; in most records, active means well fitted curve in either direction with a large enough effect (not every such curve was filed as active); inconclusive means small, poorly fitted or top-dose-only effect, or another doubt; inactive means flat fitted curve, though single readings scatter.

These compounds were tested against Mitogen-activated protein kinase 10 (Mus musculus) (UniProt Q61831) (assay: JNK3 AlphaScreen Assay (AID 530;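 further: kinase came from lysate of stimulated human HepG2 cells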)). Details: JNK3 lysate, c-Jun phosphorylation; series mostly up to 57.1 µM; activity change, negative = inhibition: at the top concentration.
In short: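 Biotinylated GST-cJun(1-79) served as substrate for JNK3 in HepG2 lysates stimulated with IL-1beta and TNF-alpha. ATP was 10 uM final, pH 7.6. Ser73 phosphorylation was quantified by AlphaScreen (680 nm excitation).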
On the % scale 0 is the no-effect control and ±100 the full control effect.

Activity change, negative = inhibition, inactive:
COC(=O)c1ccc(C(/C=C/[C@@H](C)C(=O)NCc2ccc(OC)c(O)c2)NC(=O)OCc2ccccc2)cc1 (some centres undefined) 1.1%
COC(=O)c1ccc(C(NC(=O)OCc2ccccc2)/C(F)=C/[C@@H](C)C(=O)Nc2ccc(OC)cc2)cc1 (some centres undefined) -2.26%
COC(=O)[C@H](Cc1ccccc1)NC(=O)[C@H]1C[C@@H]1[C@H](NC(=O)OCc1ccccc1)c1ccccc1 -6.01%
COC(=O)[C@H](Cc1ccccc1)NC(=O)[C@]1(C)C[C@H]1[C@H](NC(=O)OCc1ccccc1)c1ccccc1 11.2%
COC(=O)c1ccc(C(NC(=O)OCc2ccccc2)/C(F)=C/[C@@H](C)C(=O)NCc2nc3ccccc3s2)cc1 (some centres undefined) -2.14%
COCCNC(=O)[C@@]1(C)C=C[C@@H](Cc2ccccc2)N1C(=O)c1ccccc1 -2.52%
CCCCCCN(C(=O)CCCCCN1C(=O)NC(c2cccc([N+](=O)[O-])c2)C(C(=O)OCc2ccccc2)=C1C)C(C(=O)NCCCC)c1ccc(OCC(=O)OC)c(C(=O)OC)c1 (centres undefined) -11.4%
COC(=O)c1ccc(C(NC(=O)OCc2ccccc2)/C(F)=C/[C@@H](C)C(=O)NCc2cccnc2)cc1 (some centres undefined) -2.4%
COC(=O)c1ccc(C(/C=C/[C@@H](C)C(=O)NCc2cc(C)n(C)n2)NC(=O)OCc2ccccc2)cc1 (some centres undefined) -3.79%
COC(=O)c1ccc(C(NC(=O)OCc2ccccc2)/C(C)=C/[C@@H](C)C(=O)NCc2nn(-c3ccccc3)nc2C)cc1 (some centres undefined) 0.189%
COC(=O)[C@@H]1CCCN1C(=O)[C@H]1C[C@@H]1[C@H](NC(=O)OCc1ccccc1)c1ccccc1 1.6%
COC(=O)N1[C@H](Cc2ccccc2)C=C[C@]1(C)C(=O)NCc1ccccn1 -10.7%
COC(=O)[C@@H]1C[C@H]1[C@@H](NC(=O)c1ccc(Br)cc1)c1ccccc1 2.16%
CC(C)NC(=O)[C@@H]1C[C@H]1[C@@H](NC(=O)OCc1ccccc1)c1ccccc1 -1.31%
COC(=O)c1ccc(C(NC(=O)OCc2ccccc2)/C(=C/[C@@H](C)C(=O)NCCc2c[nH]c3ccccc23)c2cccnc2)cc1 (some centres undefined) -10%
CC1(C(=O)NCc2cc(F)cc(C(F)(F)F)c2)C=CC2(CCCCC2)N1C(=O)c1ccccc1 (centres undefined) 4.02%
COC(=O)[C@@]1(C)C=C[C@@H](Cc2ccccc2)N1C -10.9%
CC(C)NC(=O)[C@@H]1C[C@@]1(C)[C@@H](NC(=O)OCc1ccccc1)c1ccccc1 17.6%
CC(C)CC1(C(=O)NCC2CC2)C=CCN1C(=O)c1ccccc1 (centres undefined) -17.7%
COC(=O)c1ccc(C(NC(=O)OCc2ccccc2)/C(=C/[C@@H](C)C(=O)Nc2ccccc2)c2cccnc2)cc1 (some centres undefined) -4.18%
COC(=O)c1ccc(C(NC(=O)OCc2ccccc2)/C(=C/[C@@H](C)C(=O)Nc2ccc(OC)cc2)c2cccnc2)cc1 (some centres undefined) -7.03%
CCCCNC(=O)C(c1ccc(OCC(=O)OC)c(C(=O)OC)c1)N(Cc1ccccc1)C(=O)CCCCCN1C(=O)NC(c2ccc(-c3ccccc3)cc2)C(C(=O)OCc2ccccc2)=C1C (centres undefined) -9.83%
COC(=O)c1ccc(C(NC(=O)OCc2ccccc2)/C(=C/[C@@H](C)C(=O)NCc2ccc(OC)c(OC)c2)c2cccnc2)cc1 (some centres undefined) -2.68%
CNC(=O)[C@@H]1C[C@H]1[C@@H](NC(=O)OCc1ccccc1)c1ccccc1 1.63%
COC(=O)c1ccc(C(NC(=O)OCc2ccccc2)/C(=C/[C@@H](C)C(=O)NCc2nc3ccccc3s2)c2cccnc2)cc1 (some centres undefined) -6.91%
COCCNC(=O)C1(C)C=CC2(CCCCC2)N1C(=O)c1ccccc1 (centres undefined) 1.57%
CC(=O)N1CC=CC1(CC(C)C)C(=O)NCCc1c[nH]c2ccccc12 (centres undefined) -10.7%
CCC[C@@H]1C[C@@]1(CCC)[C@@H](NC(=O)Oc1ccccc1)c1ccc(C(=O)OC)cc1 19.3%
COC(=O)c1ccc(C(NC(=O)OCc2ccccc2)/C(=C/[C@@H](C)C(=O)NCCF)c2cccnc2)cc1 (some centres undefined) 1.18%
CC(=O)N1CC=CC1(CC(C)C)C(=O)NCc1cc(F)cc(C(F)(F)F)c1 (centres undefined) 4.68%
COC(=O)[C@H](Cc1ccccc1)NC(=O)[C@@]1(C)C[C@@H]1[C@@H](NC(=O)OCc1ccccc1)c1ccccc1 2.3%
CC(=O)N1[C@H](Cc2ccccc2)C=C[C@]1(C)C(=O)NCc1cc(F)cc(C(F)(F)F)c1 6.63%
CC(=O)N1[C@H](Cc2ccccc2)C=C[C@]1(C)C(=O)NCCN1CCOCC1 3.26%
COC(=O)c1ccc(C(NC(=O)OCc2ccccc2)/C(=C/[C@@H](C)C(=O)NCc2cc(F)cc(F)c2)c2cccnc2)cc1 (some centres undefined) 2.7%
